Inconclusive results are not listed. The source made the active and inactive calls. Unless noted, the call rests on the fitted dose curve. Square brackets hold non-standard residues; d marks the D form. Peptide text beside a SMILES is read from it. * marks the point of attachment. Sta = CC(C)C[C@H](N)[C@@H](O)CC(=O)O; Isovaleryl = CC(C)CC(=O)*
What was measured:
[1] = biological target: Gonadotropin-releasing hormone receptor (Homo sapiens) (UniProt P30968); test: Human gonadotropin-releasing hormone receptor (GnRHR) small molecule agonists, calcium flux assay in GnRHR-HEK293 cells (AID 1920063); further: nearly all actives have a fitted effect of over 35% in size; further: potency means the concentration at half of the fitted maximal effect
Method in brief: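 GnRHR-HEK293, 1500 cells/well, 18 h 37 C/5% CO2; Ca dye 1 h 37 C; cpd pinned (DMSO), agonist mode; kinetic FL 480/540, 3 min, 1 s reads; 15 conc, n=3.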

[2] = biological target: KiSS-1 receptor (Homo sapiens) (UniProt Q969F8); test: Human kisspeptin (KISS1R) small molecule agonists, calcium flux assay in KISS1R-HEK293 cells (AID 1920064; active means well fitted activation curve with a large enough effect in the repeat runs; further: potency means the concentration at half of the fitted maximal effect)
Method in brief: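 Stable human KISS1R HEK293 line; 18 h plating, 37 C/5% CO2; calcium dye 1 h 37 C; compound pin transfer; kinetic fluorescence Ex/Em 480/540, 3 min.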

[3] = G protein-coupled receptor (GPCR) small molecule agonists, calcium flux assay: HEK293 wild type cell line counter screen (AID 1920065)
Method in brief: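 Kinetic fluorescence at Ex/Em 480/540, recorded every second over 3 min, served as the read-out after compound addition. Each compound was tested at 15 concentrations in triplicate on cells pre-loaded with calcium dye for 1 h.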

[4] = p53 small molecule agonists, cell-based qHTS assay with human liver microsomes: qHTS cell viability counter screen (AID 1963579); further: nearly all actives have a fitted effect of over 45% in size; further: potency means the concentration at half of the fitted maximal effect
Method in brief: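 p53RE-bla cells (4,000/well) were pre-incubated 5 h at 37 C, then given compounds in DMSO plus human liver microsomes (0.5 mg/mL final) and NADPH (0.5 mg/mL final) for 16 h at 37 C. Viability was read by CellTiter-Glo luminescence.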

[5] = p53 small molecule agonists, cell-based qHTS assay with rat liver microsomes: qHTS cell viability counter screen (AID 1963580); further: nearly all actives have a fitted effect of over 45% in size
Method in brief: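 In HCT-116 cells carrying a p53 response element-bla reporter, compounds were metabolically activated in situ by rat liver microsomes with NADPH over 16 h. Cell ATP content then served as the cytotoxicity measure.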

[6] = p53 small molecule agonists, cell-based qHTS assay: qHTS cell viability counter screen (AID 1963581); further: nearly all actives have a fitted effect of over 45% in size
Method in brief: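 HCT-116 p53RE-bla cells, 4,000/well, plated 5 h before compound pin transfer; 16 h at 37 C; bla substrate 2 h RT; then CellTiter-Glo, 30 min RT, luminescence.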

[7] = biological target: 5-hydroxytryptamine receptor 2A (Homo sapiens) (UniProt P28223); test: 5-hydroxytryptamine receptor 2A (HTR2A) small molecule antagonists, cell-based qHTS assay (AID 1963586); further: nearly all actives have a fitted effect of over 45% in size
Method in brief: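 Antagonist-mode intracellular calcium assay: DOI (4 nM) added after 5 min compound pre-incubation at room temperature to dye-loaded HTR2A-CHO cells. Fluorescence followed for 3 min, sampled every second.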

[8] = biological target: 5-hydroxytryptamine receptor 2A (Homo sapiens) (UniProt P28223); test: 5-hydroxytryptamine receptor 2A (HTR2A) small molecule agonists, cell-based qHTS assay (AID 1963587); further: nearly all actives have a fitted effect of over 30% in size; further: potency means the concentration at half of the fitted maximal effect
Method in brief: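 HTR2A-CHO cells, plated 18 h at 37 C/5% CO2, dye-loaded 1 h at 37 C; compounds in DMSO added by pin tool (agonist mode). Intracellular calcium flux read as kinetic fluorescence on FDSS over 2 min at 1 s intervals.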

[9] = biological target: Muscarinic acetylcholine receptor M1 (Homo sapiens) (UniProt P11229); test: Cholinergic receptor muscarinic 1 (CHRM1) small molecule agonists, cell-based qHTS assay (AID 1963589); further: nearly all actives have a fitted effect of over 35% in size
Method in brief: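 Human M1 in stable CHO line; 18 h plating, 1 h dye load 37 C; cpd added (agonist mode); Ca2+ fluorescence kinetic read, 1 s intervals; 15 conc, 3 runs.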

[10] = cAMP Responsive Elements (CRE) small molecule antagonists, cell-based qHTS assay (AID 1963591; active means well fitted inhibition curve with a large enough effect in the signal ratio in the repeat runs, not every such curve was filed as active; the % refers to the signal ratio)
Method in brief: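 Beta-lactamase reporter read by FRET substrate (LiveBLAzer B/G) after 2 h at room temperature. CRE-bla HEK293T cells had received compound plus 0.25 uM (final) NKH477 for 3 h at 37 °C.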

[11] = biological target: D(2) dopamine receptor (Homo sapiens) (UniProt P14416); test: Dopamine D2 receptor (DRD2) small molecule agonists, cell-based qHTS assay (AID 1963594); further: nearly all actives have a fitted effect of over 35% in size
Method in brief: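 HEK293 cells stably expressing DRD2 were cultured 24 h at 37 C, then given Ro20-1724 (0.1 mM final) and compounds for 10 min at room temperature. NKH477 (200nM) was then added for 30 min. cAMP was read by HTRF.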

[12] = biological target: D(2) dopamine receptor (Homo sapiens) (UniProt P14416); test: Dopamine D2 receptor (DRD2) small molecule antagonists, cell-based qHTS assay (AID 1963595; active means well fitted inhibition curve with a large enough effect in the signal ratio in the repeat runs, with a control signal flat; the % refers to the signal ratio)
Method in brief: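 DRD2-HEK293; 0.1 mM Ro20-1724; cpd 10 min RT; NKH477 200 nM + quinpirole 12 nM, 30 min RT; HTRF cAMP (cAMP-d2/anti-cAMP cryptate), 665/620 nm ratio after 1 h.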

[13] = p53 small molecule agonists, cell-based qHTS assay with human liver microsomes (AID 1963577)
Method in brief: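 p53RE-bla reporter cells were pre-incubated 5 h at 37 C, then treated with compounds plus human liver microsomes (0.5 mg/mL final) and NADPH (0.5 mg/mL final) for 16 h at 37 C. Beta-lactamase activity was read by LiveBLAzer fluorescence after 2 h at room temperature.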

[14] = p53 small molecule agonists, cell-based qHTS assay with rat liver microsomes (AID 1963578)
Method in brief: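 p53RE-bla cells were exposed to compounds together with rat liver microsomes (0.5 mg/mL final) and NADPH (0.5 mg/mL final) for 16 h at 37 C, then read by LiveBLAzer beta-lactamase fluorescence after 2 h at room temperature.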

[15] = biological target: Muscarinic acetylcholine receptor M1 (Homo sapiens) (UniProt P11229); test: Cholinergic receptor muscarinic 1 (CHRM1) small molecule antagonists, cell-based qHTS assay (AID 1963588); further: nearly all actives have a fitted effect of over 40% in size
Method in brief: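 CHRM1-CHO calcium-flux assay, antagonist mode. Cells were seeded 18 h, dye-loaded 1 h at 37 C and given compound for 5 min at RT, then acetylcholine was added at 50nM. FDSS fluorescence was read 3 min; 15 concentrations, three runs.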

[16] = cAMP Responsive Elements (CRE) small molecule agonists, cell-based qHTS assay (AID 1963590)
Method in brief: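 HEK 293T CRE-bla, 2,000 cells/well, 18 h preincubation 37 C/5% CO2; cpds (DMSO) pinned, 3 h; LiveBLAzer B/G FRET substrate, 2 h RT.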

[17] = biological target: Beta-2 adrenergic receptor (Homo sapiens) (UniProt P07550); test: Adrenergic beta2 receptor (ADRB2) small molecule antagonists, cell-based qHTS assay (AID 1963592); further: series mostly up to about 92 µM; nearly all actives have a fitted effect of over 50% in size
Method in brief: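 Cells (CHO, stable ADRB2 overexpression) incubated 18-20hr at 37C; compounds added from DMSO; agonist mix (1nM isoproterenol, 100uM IBMX, 25uM Ro-20-1724) added; 0.5hr RT; d2-cAMP and anti-cAMP-cryptate added; 1hr RT; 665/615 nm read.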

[18] = biological target: Beta-2 adrenergic receptor (Homo sapiens) (UniProt P07550); test: Adrenergic beta2 receptor (ADRB2) small molecule agonists, cell-based qHTS assay (AID 1963593); further: potency means the concentration at half of the fitted maximal effect;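 on activation: CHO cells stably overexpressing human ADRB2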
Method in brief: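 CHO cells stably over-expressing ADRB2 were plated overnight at 37C, then dosed with compounds plus a stimulation mix containing 100uM IBMX and 25uM Ro-20-1724 for 0.5hr at room temperature. cAMP was measured by HTRF competition, 1hr.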

[19] = p53 small molecule agonists, cell-based qHTS assay (AID 1963582; active means well fitted activation curve with a large enough effect in the signal ratio in the repeat runs, not every such curve was filed as active; the % refers to the signal ratio)
Method in brief: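 Reporter line: p53RE-bla. Pre-incubation 5 h, 37 C, 5% CO2; compound (DMSO, pin tool) 16 h, 37 C; B/G FRET substrate 2 h RT; fluorescence intensity read.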

[20] = Nuclear factor erythroid 2-related factor 2/antioxidant responsive element (Nrf2/ARE) small molecule agonists: luciferase reporter gene qHTS assay in human keratinocytes (AID 1919969); further: nearly all actives have a fitted effect of over 35% in size; further: potency means the concentration at half of the fitted maximal effect

Measured: Potency

Chain of Gonadotropin-releasing hormone receptor (Homo sapiens) (P30968 whole entry, looked up): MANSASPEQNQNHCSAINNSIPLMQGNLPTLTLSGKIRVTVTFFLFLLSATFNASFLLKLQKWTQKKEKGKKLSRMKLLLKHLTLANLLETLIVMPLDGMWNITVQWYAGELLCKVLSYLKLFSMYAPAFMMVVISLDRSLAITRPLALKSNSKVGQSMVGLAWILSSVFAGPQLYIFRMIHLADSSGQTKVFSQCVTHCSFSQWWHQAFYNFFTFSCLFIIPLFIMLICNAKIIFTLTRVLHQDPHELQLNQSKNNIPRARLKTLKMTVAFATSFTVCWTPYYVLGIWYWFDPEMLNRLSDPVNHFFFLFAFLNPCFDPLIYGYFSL
Chain of 5-hydroxytryptamine receptor 2A (Homo sapiens) (P28223 whole entry, looked up): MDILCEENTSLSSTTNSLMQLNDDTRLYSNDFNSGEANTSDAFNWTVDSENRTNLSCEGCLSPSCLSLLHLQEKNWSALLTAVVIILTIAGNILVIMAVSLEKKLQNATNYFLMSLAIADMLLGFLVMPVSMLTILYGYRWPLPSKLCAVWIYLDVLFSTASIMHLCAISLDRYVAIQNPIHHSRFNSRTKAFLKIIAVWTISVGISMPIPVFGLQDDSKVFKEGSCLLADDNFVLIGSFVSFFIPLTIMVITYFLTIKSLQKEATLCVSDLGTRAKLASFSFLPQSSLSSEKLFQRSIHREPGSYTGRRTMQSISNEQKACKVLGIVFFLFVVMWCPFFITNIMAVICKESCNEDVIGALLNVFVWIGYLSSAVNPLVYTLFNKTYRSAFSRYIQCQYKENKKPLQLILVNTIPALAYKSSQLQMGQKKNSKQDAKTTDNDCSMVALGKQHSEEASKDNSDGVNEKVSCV
Chain of KiSS-1 receptor (Homo sapiens) (Q969F8 whole entry, looked up): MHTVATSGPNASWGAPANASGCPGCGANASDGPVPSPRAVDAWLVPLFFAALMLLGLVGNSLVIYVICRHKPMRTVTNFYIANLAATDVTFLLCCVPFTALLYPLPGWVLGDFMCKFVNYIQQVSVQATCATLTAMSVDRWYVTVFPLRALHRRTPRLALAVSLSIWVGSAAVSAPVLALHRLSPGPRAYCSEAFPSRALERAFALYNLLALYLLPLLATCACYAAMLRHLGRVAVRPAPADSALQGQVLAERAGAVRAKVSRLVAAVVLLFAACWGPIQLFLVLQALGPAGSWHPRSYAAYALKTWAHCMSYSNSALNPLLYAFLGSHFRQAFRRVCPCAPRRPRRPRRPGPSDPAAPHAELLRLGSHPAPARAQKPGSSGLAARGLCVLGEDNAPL
Chain of Muscarinic acetylcholine receptor M1 (Homo sapiens) (P11229 whole entry, looked up): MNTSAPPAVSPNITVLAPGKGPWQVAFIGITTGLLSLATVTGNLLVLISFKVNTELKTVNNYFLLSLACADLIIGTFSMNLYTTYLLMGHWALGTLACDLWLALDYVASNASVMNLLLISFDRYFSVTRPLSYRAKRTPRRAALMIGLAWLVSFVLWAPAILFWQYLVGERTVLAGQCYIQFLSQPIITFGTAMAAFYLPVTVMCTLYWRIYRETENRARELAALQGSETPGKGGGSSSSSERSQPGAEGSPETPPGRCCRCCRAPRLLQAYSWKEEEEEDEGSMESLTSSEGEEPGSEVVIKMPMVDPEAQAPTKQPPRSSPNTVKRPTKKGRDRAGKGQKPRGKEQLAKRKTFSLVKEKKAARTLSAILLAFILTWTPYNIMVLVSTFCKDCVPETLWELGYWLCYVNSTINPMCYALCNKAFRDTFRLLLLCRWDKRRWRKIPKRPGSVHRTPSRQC
Chain of D(2) dopamine receptor (Homo sapiens) (P14416 whole entry, looked up): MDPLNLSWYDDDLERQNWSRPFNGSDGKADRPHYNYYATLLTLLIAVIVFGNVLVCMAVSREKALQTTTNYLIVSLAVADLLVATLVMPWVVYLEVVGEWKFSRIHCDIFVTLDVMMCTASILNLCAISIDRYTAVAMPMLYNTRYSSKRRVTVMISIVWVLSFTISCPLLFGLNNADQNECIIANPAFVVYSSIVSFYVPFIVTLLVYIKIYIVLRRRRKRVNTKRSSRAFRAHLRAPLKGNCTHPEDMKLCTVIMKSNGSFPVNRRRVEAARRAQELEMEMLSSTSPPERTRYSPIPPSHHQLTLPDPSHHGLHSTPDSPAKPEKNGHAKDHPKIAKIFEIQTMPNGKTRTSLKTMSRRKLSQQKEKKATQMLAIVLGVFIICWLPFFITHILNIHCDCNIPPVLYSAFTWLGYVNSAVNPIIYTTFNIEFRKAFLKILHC
Chain of Beta-2 adrenergic receptor (Homo sapiens) (P07550 whole entry, looked up): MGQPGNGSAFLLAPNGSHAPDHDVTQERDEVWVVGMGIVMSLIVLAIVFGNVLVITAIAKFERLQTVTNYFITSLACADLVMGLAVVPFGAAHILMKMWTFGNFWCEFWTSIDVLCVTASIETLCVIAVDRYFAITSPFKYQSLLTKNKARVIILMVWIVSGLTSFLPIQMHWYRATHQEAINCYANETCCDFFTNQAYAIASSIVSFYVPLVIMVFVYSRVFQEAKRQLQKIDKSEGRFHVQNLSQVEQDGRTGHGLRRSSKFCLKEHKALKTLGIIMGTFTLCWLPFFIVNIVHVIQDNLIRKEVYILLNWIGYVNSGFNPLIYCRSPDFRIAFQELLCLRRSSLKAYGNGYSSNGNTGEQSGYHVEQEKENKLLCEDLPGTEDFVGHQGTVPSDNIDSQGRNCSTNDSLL

CC(C)CCCCCCCOP(=O)(Oc1ccccc1)Oc1ccccc1
not listed: [13] | [14] | [15] | [16] | [17] | [18] | [19] | [20]
inactive: all other assays above

Cc1cc(C)c(C(=O)P(=O)(C(=O)c2c(C)cc(C)cc2C)c2ccccc2)c(C)c1
not listed: [5] | [10] | [12] | [19] | [20]
inactive: all other assays above

CC(C)(C)C(O)C(Oc1ccc(-c2ccccc2)cc1)n1cncn1 (stereo not drawn)
not listed: [5] | [18] | [20]
inactive: all other assays above

COc1cc(OC)c(OC)cc1C=O
inactive: [20] | [3] | [4] | [19] | [8] | [15] | [9] | [16]

N#CCCC(Br)(C#N)CBr (stereo not drawn)
inactive: [3] | [13] | [14] | [4] | [5] | [6] | [7] | [15] | [16]
active: [1] 38.9 µM | [2] 54.9 µM

CC1COC(Cn2cncn2)(c2ccc(Oc3ccc(Cl)cc3)cc2Cl)O1 (stereo not drawn)
not listed: [10] | [15] | [16] | [18] | [19] | [20]
inactive: all other assays above

Oc1ccc(C2(c3ccc(O)cc3)CCCCC2)cc1
active: [4] 43.3 µM
inactive: [20] | [2] | [3] | [13] | [14] | [7] | [8] | [16] | [11] | [12]

O=S1(=O)OCC2C(CO1)C1(Cl)C(Cl)=C(Cl)C2(Cl)C1(Cl)Cl (stereo not drawn)
active: [20] 24.3 µM
not listed: [1] | [10] | [16] | [17] | [19]
inactive: all other assays above

CCOC(=O)COc1ccc(Cl)cc1Cl
not listed: [4] | [8] | [9] | [14] | [16] | [20]
inactive: all other assays above

CC(=O)[O-].CC(=O)[O-].[Co+2]
not listed: [9] | [13] | [14] | [16] | [19] | [20]
inactive: all other assays above

O=C(N[C@@H]1N=C(c2ccccc2F)c2cccc3c2N(CC3)C1=O)c1cc2ccccc2[nH]1
active: [1] 4.25 µM | [2] 15.1 µM | [8] 13.4 µM
not listed: [3] | [4] | [7] | [12] | [13] | [19] | [20]
inactive: all other assays above

CC(C)CC(=O)N[C@H](C(=O)N[C@H](C(=O)N[C@@H](CC(C)C)[C@@H](O)CC(=O)N[C@@H](C)C(=O)N[C@@H](CC(C)C)[C@@H](O)CC(=O)O)C(C)C)C(C)C (Isovaleryl-VV[Sta]A[Sta]-OH)
inactive: [7] | [8] | [15] | [9]

Cc1ccc2ccccc2c1C
inactive: [7] | [8] | [15] | [9] | [11] | [12]

CN1CC[C@]23c4c5ccc(O)c4O[C@H]2[C@@H](O)C=C[C@H]3[C@H]1C5
not listed: [4] | [5] | [6] | [13] | [14] | [15] | [19] | [20]
inactive: all other assays above

CCC1(c2cnc[nH]2)Cc2ccccc2C1
inactive: [13] | [14] | [4] | [5] | [6] | [19]

CCCCC(CC)COC(=O)c1ccccc1C(=O)OCC(CC)CCCC (stereo not drawn)
inactive: [1] | [3] | [13] | [14] | [4] | [17] | [12]

O=S(=O)(NS(=O)(=O)C(F)(F)F)C(F)(F)F
inactive: [1] | [2] | [3] | [5] | [6] | [8] | [15] | [17] | [18] | [11] | [12]

NC(=O)CC[C@@H]1NC(=O)[C@H](Cc2ccccc2)NC(=O)[C@H](Cc2ccc(O)cc2)NC(=O)CCSSC[C@@H](C(=O)N2CCC[C@H]2C(=O)N[C@@H](CCCN=C(N)N)C(=O)NCC(N)=O)NC(=O)[C@H](CC(N)=O)NC1=O
inactive: [8] | [15] | [9]

CSCC[C@H](NC(=O)[C@H](Cc1c[nH]c2ccccc12)NC(=O)CCNC(=O)OC(C)(C)C)C(=O)N[C@@H](CC(=O)O)C(=O)N[C@@H](Cc1ccccc1)C(N)=O
inactive: [7] | [8] | [15] | [9]

CN1C(=O)C(O)N=C(c2ccccc2)c2cc(Cl)ccc21 (stereo not drawn)
active: [18] 31.7 µM
not listed: [1] | [4] | [5] | [7] | [13] | [14] | [19] | [20]
inactive: all other assays above

CC(C)C[C@H](NC(=O)CNC(=O)[C@H](Cc1ccc(O)cc1)NC(=O)[C@H](CO)NC(=O)[C@H](Cc1c[nH]c2ccccc12)NC(=O)[C@H](Cc1cnc[nH]1)NC(=O)[C@@H]1CCC(=O)N1)C(=O)N[C@@H](CCCN=C(N)N)C(=O)N1CCC[C@H]1C(=O)NCC(N)=O (stereo in doubt)
inactive: [7] | [8] | [15] | [9]

COP(=S)(OC)Oc1ccc([N+](=O)[O-])cc1Cl
not listed: [3] | [13] | [14] | [18] | [20]
inactive: all other assays above

Reference: PubChem BioAssay (Tox21)
